Assays:
Assay in all cases: DAPPL (digital affinity profiling via proximity ligation, sequencing); 10 mM Tris-HCl pH 7.5, 50 mM NaCl, 1 mM DTT, 4% glycerol, room temperature, 30 min; GST-TFs on glutathione beads, 16-mer random dsDNA library, 0.1% formaldehyde crosslink after washing; high values mean tight binding
FLI1 = molecular target: T1, FLI1 (Homo sapiens, UniProt Q01543 1-452); conditions: protein: recombinant; tags: N-terminal GST; dsDNA, one strand shown
T1 sequence: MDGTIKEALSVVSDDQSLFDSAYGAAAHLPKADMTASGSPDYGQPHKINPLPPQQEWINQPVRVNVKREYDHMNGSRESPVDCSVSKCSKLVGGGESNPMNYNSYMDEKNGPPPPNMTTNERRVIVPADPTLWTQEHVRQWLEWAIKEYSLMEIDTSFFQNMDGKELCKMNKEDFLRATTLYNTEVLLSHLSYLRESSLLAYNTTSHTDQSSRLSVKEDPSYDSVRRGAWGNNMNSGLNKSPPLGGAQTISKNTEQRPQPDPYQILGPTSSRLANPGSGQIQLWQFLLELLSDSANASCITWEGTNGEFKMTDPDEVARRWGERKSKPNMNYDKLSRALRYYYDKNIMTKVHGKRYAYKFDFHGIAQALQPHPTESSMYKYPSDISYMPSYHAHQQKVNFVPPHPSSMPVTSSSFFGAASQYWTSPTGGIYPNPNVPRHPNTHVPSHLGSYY
In short: (§1)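 GST fusions of human transcription factors were expressed in yeast and captured with glutathione beads. Once given DNA barcodes and pooled alongside a tag-only sample, they were incubated for 30 min at room temperature with 200 nmole of a random double-stranded 16-mer DNA library in Tris/NaCl/DTT/glycerol buffer, then washed, crosslinked (0.1% formaldehyde), proximity-ligated, PCR-amplified and sequenced on an Illumina NextSeq500. The binding signal of each hexamer is its read frequency for a factor divided by its frequency for the tag-only sample.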

ELK1 = molecular target: T2, ELK1 (Homo sapiens, UniProt P19419 1-428); conditions: protein: recombinant; tags: N-terminal GST; dsDNA, one strand shown
T2 sequence: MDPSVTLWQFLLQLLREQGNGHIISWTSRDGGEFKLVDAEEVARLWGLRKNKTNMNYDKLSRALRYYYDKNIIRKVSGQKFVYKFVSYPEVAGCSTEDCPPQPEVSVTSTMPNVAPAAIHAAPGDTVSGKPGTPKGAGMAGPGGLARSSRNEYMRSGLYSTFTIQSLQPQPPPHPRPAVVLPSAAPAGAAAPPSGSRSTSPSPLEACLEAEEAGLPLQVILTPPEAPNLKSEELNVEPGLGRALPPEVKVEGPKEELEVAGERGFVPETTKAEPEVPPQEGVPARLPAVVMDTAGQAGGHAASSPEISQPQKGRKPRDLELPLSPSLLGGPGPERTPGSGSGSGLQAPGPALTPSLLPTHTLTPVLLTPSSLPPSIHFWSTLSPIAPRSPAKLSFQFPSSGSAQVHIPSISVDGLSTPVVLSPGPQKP
In short: as §1

GABPA = molecular target: T3, GABPA (Homo sapiens, UniProt Q06546 1-454); conditions: protein: recombinant; tags: N-terminal GST; dsDNA, one strand shown
T3 sequence: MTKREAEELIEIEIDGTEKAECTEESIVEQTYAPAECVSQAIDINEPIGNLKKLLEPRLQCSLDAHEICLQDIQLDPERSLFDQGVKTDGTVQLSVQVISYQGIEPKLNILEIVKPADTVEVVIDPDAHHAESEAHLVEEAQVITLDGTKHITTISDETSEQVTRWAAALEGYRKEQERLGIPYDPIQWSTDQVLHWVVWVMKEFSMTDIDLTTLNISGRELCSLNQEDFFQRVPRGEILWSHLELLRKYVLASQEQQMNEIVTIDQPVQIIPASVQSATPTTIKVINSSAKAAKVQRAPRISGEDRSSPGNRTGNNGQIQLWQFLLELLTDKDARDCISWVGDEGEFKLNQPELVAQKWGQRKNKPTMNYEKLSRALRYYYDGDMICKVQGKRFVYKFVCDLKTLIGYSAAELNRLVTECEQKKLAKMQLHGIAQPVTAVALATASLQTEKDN
In short: as §1

ERG = molecular target: T4, ERG (Homo sapiens, UniProt P11308 1-479); conditions: protein: recombinant; tags: N-terminal GST; dsDNA, one strand shown
T4 sequence: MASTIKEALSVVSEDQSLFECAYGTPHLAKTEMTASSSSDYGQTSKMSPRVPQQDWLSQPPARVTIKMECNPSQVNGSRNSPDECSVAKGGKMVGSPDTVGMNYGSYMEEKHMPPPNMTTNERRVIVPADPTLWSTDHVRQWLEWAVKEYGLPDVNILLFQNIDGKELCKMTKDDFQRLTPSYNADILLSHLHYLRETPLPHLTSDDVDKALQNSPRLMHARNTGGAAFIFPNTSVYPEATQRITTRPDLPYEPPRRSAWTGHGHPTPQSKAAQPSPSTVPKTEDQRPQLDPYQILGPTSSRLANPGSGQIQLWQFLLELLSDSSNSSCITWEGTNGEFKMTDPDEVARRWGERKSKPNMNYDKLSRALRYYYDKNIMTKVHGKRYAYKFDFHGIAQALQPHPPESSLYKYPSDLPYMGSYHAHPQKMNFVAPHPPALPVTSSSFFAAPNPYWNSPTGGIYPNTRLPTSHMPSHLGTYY
In short: as §1

ELF1 = ELF1 (Homo sapiens, UniProt P32519 1-619); conditions: protein: recombinant; tags: N-terminal GST; dsDNA, one strand shown
Chain of ELF1 (P32519 whole entry): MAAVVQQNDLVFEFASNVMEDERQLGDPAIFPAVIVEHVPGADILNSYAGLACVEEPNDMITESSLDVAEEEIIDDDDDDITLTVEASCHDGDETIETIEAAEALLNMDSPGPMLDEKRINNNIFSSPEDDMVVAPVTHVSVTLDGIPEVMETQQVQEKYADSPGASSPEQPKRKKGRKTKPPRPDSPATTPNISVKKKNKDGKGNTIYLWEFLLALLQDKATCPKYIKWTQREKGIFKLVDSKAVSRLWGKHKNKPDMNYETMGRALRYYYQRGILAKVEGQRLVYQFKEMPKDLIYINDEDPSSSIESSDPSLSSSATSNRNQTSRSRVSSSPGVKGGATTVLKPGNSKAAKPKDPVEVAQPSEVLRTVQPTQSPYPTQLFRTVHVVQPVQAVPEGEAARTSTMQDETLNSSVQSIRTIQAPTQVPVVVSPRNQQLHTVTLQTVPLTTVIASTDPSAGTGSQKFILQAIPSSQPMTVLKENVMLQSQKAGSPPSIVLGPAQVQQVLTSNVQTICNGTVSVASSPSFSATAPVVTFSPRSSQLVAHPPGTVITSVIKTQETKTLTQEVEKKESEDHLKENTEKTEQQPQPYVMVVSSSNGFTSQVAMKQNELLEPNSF
In short: as §1

EHF = molecular target: T5, EHF (Homo sapiens, UniProt Q9NZC4 1-300); conditions: protein: recombinant; tags: N-terminal GST; dsDNA, one strand shown
T5 sequence: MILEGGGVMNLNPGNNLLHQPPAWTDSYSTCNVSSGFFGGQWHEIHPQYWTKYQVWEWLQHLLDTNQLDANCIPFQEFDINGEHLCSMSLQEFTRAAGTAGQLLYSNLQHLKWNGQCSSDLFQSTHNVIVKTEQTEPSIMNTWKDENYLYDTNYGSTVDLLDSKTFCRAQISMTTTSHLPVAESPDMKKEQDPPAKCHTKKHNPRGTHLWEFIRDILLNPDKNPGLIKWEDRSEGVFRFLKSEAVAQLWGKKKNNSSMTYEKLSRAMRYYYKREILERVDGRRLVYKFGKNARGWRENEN
In short: as §1

SPI1 = SPI1 (Homo sapiens, UniProt P17947 1-270); conditions: protein: recombinant; tags: N-terminal GST; dsDNA, one strand shown
In short: as §1

SPIB = SPIB (Homo sapiens, UniProt Q01892 1-262); conditions: protein: recombinant; tags: N-terminal GST; dsDNA, one strand shown
Chain of SPIB (Q01892 whole entry): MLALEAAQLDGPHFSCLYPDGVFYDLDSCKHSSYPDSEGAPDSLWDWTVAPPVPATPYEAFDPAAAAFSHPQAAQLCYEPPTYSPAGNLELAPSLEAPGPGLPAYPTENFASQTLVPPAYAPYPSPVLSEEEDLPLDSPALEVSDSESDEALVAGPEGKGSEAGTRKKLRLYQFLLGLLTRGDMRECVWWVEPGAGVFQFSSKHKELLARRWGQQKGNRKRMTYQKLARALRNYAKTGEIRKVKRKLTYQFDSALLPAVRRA
In short: as §1

ELK3 = molecular target: T6, ELK3 (Homo sapiens, UniProt P41970 1-407); conditions: protein: recombinant; tags: N-terminal GST; dsDNA, one strand shown
T6 sequence: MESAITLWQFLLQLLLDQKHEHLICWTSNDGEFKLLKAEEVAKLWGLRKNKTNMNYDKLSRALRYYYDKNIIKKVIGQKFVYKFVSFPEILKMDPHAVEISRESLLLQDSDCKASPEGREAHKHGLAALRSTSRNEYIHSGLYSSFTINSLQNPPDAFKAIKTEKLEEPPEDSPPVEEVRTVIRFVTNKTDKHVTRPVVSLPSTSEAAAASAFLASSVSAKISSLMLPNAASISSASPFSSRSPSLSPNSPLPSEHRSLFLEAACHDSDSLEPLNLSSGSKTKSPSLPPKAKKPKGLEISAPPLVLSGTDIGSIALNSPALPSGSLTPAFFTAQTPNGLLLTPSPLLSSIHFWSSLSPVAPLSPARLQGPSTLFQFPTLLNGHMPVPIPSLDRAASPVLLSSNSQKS
In short: as §1

FEV = molecular target: T7, FEV (Homo sapiens, UniProt Q99581 1-238); conditions: protein: recombinant; tags: N-terminal GST; dsDNA, one strand shown
T7 sequence: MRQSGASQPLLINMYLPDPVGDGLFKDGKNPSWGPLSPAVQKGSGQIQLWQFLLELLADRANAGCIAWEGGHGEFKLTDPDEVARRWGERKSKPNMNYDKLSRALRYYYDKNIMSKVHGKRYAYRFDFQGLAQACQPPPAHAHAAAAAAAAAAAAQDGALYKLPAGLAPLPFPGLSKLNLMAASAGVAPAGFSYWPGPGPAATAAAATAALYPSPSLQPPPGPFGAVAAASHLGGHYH
In short: as §1

ETV5 = ETV5 (Homo sapiens, UniProt P41161 1-510); conditions: protein: recombinant; tags: N-terminal GST; dsDNA, one strand shown
Chain of ETV5 (P41161 whole entry): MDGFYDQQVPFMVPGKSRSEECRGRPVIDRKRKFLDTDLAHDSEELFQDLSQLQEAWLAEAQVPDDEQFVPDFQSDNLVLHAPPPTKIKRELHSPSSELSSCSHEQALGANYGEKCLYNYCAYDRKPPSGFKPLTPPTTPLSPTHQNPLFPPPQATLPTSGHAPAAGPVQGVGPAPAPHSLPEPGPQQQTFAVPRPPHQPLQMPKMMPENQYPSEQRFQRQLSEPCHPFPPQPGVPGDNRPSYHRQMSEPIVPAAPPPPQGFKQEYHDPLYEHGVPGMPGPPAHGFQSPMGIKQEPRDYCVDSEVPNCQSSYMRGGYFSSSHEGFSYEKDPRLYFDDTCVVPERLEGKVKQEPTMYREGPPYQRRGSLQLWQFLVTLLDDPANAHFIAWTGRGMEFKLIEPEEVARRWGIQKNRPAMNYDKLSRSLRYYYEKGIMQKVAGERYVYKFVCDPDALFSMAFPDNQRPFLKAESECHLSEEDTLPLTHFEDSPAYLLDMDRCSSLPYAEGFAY
In short: as §1

HSF1 = HSF1 (Homo sapiens, UniProt Q00613 1-529); conditions: protein: recombinant; tags: N-terminal GST; chain copies: 3; dsDNA, one strand shown
Chain of HSF1 (Q00613 whole entry): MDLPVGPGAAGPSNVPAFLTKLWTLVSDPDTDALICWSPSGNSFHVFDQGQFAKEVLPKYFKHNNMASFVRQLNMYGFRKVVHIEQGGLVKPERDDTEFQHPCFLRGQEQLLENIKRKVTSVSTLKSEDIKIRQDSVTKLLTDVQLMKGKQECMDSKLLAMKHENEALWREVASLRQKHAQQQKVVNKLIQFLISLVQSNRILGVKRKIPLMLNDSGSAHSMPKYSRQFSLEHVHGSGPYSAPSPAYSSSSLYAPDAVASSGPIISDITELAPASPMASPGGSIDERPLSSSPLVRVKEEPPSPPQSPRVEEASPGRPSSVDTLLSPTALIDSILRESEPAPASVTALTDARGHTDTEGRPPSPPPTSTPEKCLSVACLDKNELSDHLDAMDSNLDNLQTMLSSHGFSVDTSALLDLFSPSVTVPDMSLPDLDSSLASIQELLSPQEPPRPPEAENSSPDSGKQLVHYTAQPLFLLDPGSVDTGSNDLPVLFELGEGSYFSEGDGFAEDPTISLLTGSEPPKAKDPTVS
In short: as §1

SPIC = molecular target: T8, SPIC (Homo sapiens, UniProt Q8N5J4 1-248); conditions: protein: recombinant; tags: N-terminal GST; dsDNA, one strand shown
T8 sequence: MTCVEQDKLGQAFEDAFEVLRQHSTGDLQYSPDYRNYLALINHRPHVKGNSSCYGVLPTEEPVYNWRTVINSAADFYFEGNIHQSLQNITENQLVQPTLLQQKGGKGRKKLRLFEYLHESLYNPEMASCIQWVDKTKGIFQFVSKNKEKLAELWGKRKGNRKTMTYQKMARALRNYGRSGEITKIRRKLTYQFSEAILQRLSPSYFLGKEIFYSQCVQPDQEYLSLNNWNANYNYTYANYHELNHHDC
In short: as §1

ELF4 = ELF4 (Homo sapiens, UniProt Q99607 1-663); conditions: protein: recombinant; tags: N-terminal GST; dsDNA, one strand shown
Chain of ELF4 (Q99607 whole entry): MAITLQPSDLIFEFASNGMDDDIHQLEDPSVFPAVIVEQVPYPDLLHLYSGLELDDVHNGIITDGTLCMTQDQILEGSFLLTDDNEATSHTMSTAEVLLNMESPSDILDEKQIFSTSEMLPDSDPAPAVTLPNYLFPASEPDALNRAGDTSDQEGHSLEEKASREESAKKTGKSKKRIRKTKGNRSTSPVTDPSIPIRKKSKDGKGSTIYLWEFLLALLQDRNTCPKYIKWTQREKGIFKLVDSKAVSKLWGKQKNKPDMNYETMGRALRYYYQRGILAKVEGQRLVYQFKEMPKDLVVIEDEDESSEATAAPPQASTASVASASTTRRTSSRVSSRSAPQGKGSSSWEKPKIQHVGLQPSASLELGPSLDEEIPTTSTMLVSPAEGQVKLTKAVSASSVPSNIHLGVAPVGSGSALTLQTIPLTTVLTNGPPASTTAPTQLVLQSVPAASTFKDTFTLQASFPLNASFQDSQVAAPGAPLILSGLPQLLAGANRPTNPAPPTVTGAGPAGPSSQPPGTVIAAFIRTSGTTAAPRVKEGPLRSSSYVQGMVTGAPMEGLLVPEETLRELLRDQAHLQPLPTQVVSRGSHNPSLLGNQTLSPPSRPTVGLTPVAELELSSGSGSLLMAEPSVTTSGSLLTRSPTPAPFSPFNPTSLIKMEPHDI
In short: as §1

ELK4 = molecular target: T9, ELK4 (Homo sapiens, UniProt P28324-2 1-405); conditions: protein: recombinant; tags: N-terminal GST; dsDNA, one strand shown
T9 sequence: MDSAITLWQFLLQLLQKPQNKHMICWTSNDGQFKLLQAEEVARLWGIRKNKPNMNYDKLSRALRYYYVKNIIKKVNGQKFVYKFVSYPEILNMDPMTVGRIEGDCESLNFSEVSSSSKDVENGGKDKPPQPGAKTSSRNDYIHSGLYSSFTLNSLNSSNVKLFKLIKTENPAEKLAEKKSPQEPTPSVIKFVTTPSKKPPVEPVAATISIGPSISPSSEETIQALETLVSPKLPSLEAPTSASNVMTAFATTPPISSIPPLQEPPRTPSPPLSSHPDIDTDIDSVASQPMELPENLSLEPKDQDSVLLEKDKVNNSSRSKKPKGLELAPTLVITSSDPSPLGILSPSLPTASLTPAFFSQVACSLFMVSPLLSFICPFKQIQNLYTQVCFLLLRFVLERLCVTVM
In short: as §1

ETV2 = molecular target: T10, ETV2 (Homo sapiens, UniProt O00321 1-342); conditions: protein: recombinant; tags: N-terminal GST; dsDNA, one strand shown
T10 sequence: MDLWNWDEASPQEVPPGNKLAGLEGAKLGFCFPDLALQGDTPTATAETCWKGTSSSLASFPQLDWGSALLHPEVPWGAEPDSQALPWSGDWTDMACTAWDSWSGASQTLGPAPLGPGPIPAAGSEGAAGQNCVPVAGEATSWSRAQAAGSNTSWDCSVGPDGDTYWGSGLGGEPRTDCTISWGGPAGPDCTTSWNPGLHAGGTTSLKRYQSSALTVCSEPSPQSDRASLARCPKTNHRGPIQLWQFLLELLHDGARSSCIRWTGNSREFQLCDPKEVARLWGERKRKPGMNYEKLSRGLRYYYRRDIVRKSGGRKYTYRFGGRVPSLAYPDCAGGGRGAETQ
In short: as §1

ELF3 = molecular target: T11, ELF3 (Homo sapiens, UniProt P78545 1-371); conditions: protein: recombinant; tags: N-terminal GST; dsDNA, one strand shown
T11 sequence: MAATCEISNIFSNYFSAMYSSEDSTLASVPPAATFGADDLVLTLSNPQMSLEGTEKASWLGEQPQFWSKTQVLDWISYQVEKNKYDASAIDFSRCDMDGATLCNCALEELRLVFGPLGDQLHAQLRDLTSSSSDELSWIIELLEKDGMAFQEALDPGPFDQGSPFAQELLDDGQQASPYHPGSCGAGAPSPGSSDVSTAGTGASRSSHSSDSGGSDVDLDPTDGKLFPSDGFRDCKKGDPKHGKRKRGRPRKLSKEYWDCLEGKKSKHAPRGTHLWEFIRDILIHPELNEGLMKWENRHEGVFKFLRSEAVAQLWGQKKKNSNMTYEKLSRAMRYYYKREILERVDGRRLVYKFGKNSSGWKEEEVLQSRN
In short: as §1

CRX = CRX (Homo sapiens, UniProt O43186 1-299); conditions: protein: recombinant; tags: N-terminal GST; dsDNA, one strand shown
Chain of CRX (O43186 whole entry): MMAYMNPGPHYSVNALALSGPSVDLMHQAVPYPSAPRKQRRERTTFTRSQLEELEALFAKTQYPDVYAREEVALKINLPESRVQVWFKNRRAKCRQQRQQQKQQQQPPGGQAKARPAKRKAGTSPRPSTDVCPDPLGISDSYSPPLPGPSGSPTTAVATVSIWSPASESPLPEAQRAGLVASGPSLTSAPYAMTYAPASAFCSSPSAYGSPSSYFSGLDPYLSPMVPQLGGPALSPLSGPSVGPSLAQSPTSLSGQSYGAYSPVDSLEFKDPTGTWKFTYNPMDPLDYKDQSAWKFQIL
In short: as §1

ETV1 = ETV1 (Homo sapiens, UniProt P50549 1-477); conditions: protein: recombinant; tags: N-terminal GST; dsDNA, one strand shown
Chain of ETV1 (P50549 whole entry): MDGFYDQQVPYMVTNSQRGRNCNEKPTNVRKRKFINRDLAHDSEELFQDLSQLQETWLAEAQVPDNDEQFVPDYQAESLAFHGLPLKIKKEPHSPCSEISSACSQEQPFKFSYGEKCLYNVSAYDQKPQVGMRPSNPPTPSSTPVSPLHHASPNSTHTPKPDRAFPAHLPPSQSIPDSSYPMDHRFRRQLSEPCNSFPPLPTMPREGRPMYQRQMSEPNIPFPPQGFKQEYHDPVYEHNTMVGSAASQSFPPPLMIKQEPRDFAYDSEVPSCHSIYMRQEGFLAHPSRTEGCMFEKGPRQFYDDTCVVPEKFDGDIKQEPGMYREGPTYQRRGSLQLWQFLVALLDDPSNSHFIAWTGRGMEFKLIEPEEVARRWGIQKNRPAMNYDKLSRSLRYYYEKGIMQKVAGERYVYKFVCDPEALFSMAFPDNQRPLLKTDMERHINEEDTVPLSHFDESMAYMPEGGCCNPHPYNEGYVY
In short: as §1

ATCCTG
binding signal (FLI1): 1.38 fold enrichment (6-mer frequency, TF over GST control) | binding signal (ELK1): 1.43 fold enrichment (6-mer frequency, TF over GST control) | binding signal (GABPA): 1.34 fold enrichment (6-mer frequency, TF over GST control) | binding signal (ERG): 1.62 fold enrichment (6-mer frequency, TF over GST control) | binding signal (ELF1): 1.36 fold enrichment (6-mer frequency, TF over GST control) | binding signal (EHF): 1.41 fold enrichment (6-mer frequency, TF over GST control) | binding signal (SPI1): 1.4 fold enrichment (6-mer frequency, TF over GST control) | binding signal (SPIB): 1.55 fold enrichment (6-mer frequency, TF over GST control) | binding signal (ELK3): 1.5 fold enrichment (6-mer frequency, TF over GST control) | binding signal (FEV): 1.46 fold enrichment (6-mer frequency, TF over GST control) | binding signal (ETV5): 1.71 fold enrichment (6-mer frequency, TF over GST control) | binding signal (HSF1): 1.33 fold enrichment (6-mer frequency, TF over GST control) | binding signal (SPIC): 1.19 fold enrichment (6-mer frequency, TF over GST control) | binding signal (ELF4): 1.35 fold enrichment (6-mer frequency, TF over GST control) | binding signal (ELK4): 1.33 fold enrichment (6-mer frequency, TF over GST control) | binding signal (ETV2): 1.42 fold enrichment (6-mer frequency, TF over GST control) | binding signal (ELF3): 1.35 fold enrichment (6-mer frequency, TF over GST control) | binding signal (CRX): 1.55 fold enrichment (6-mer frequency, TF over GST control) | binding signal (ETV1): 1.43 fold enrichment (6-mer frequency, TF over GST control)
